In PubChem BioAssay AID2716 (Broad Institute, 2010):
In all, about 320,000 compounds went through this assay and about 3,300 (1%) were called active. The entries come from a sample that favours actives as a whole. Unmarked numbers belong to inactive results.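 How the source made its calls: active means every valid replicate shows activation above 250% relative to neutral control wells; inactive means the rest, any valid replicate at or below 250%.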

Experiment: restored growth of temperature-sensitive Mot1-301 yeast – S. cerevisiae, ATP luminescence, 38.5C, SUMOylation pathway inhibitor project, primary screen (AID 2716)
Settings: S. cerevisiae Mot1-301 growth rescue, at 18.8 µM, active compounds read high

**Q.** With O=c1c2ccccc2nc(-c2ccccc2)n1-c1ccccn1 as the compound, how does the growth rescue read?
**A.** The growth rescue was -8.46%.

**Q.** With c1ccc(CCN2CCC3(CC2)OCCO3)cc1 as the compound, how does the growth rescue read?
**A.** The growth rescue was 313% (active).

**Q.** With CC(=NCc1ccc2c(c1)OCO2)c1c(O)[nH]c(=O)[nH]c1=O as the compound, how does the growth rescue read?
**A.** The growth rescue was -26.7%.

**Q.** For Cc1ccc(-n2c(-c3ccc([N+](=O)[O-])cc3)nc3ccccc3c2=O)cc1, which growth rescue is on record?
**A.** The growth rescue was 30.7%.

**Q.** For C[C@@]1([C@@H](NP(=O)(c2ccccc2)c2ccccc2)c2ccccc2)C[C@H]1CCO, which growth rescue is on record?
**A.** The growth rescue was 28.7%.

**Q.** Which growth rescue does the source give for CCOP(=O)(OCC)C(O)c1ccc(OC)cc1OC (stereo not given) here?
**A.** The growth rescue was -5.29%.

**Q.** For CC(Cc1ccccc1)NCCC(c1ccccc1)c1ccccc1 (stereo not given), which growth rescue is on record?
**A.** Its growth rescue is -27.1%.

**Q.** With COc1ccc(-n2c(O)c(C(C)=Nc3ccc4c(c3)CCC4)c(=O)[nH]c2=O)cc1 as the compound, how does the growth rescue read?
**A.** The growth rescue was -1.78%.

**Q.** For COc1ccc(-n2c(-c3ccccc3)nc3ccccc3c2=O)cc1, which growth rescue is on record?
**A.** Its growth rescue is 524% (active).

**Q.** Which growth rescue does the source give for COc1ccccc1-n1c(O)c(C=NC2CC2)c(=O)[nH]c1=O here?
**A.** Its growth rescue is -17.5%.

**Q.** For CCCC(C)n1[nH]c(=O)c2c1NC(=O)CSC2c1ccc(OC)c(OC)c1 (stereo not given), which growth rescue is on record?
**A.** Its growth rescue is -11.2%.

**Q.** With COc1ccccc1OC(=O)c1ccc(C)c(S(=O)(=O)N2CCOCC2)c1 as the compound, how does the growth rescue read?
**A.** Its growth rescue is -7.94%.

**Q.** For O=C(Nc1cccc2ccccc12)N1CCC2(CC1)OCCO2, which growth rescue is on record?
**A.** The growth rescue was 2.67%.

**Q.** For COc1ccc(N=Cc2c(O)n(C)c(=O)[nH]c2=O)cc1, which growth rescue is on record?
**A.** The growth rescue was 842% (active).

**Q.** With O=C(c1ccccc1[N+](=O)[O-])N1CCC2(CC1)OCCO2 as the compound, how does the growth rescue read?
**A.** Its growth rescue is -11.1%.
